According to PubChem BioAssay (NCI):
About 83,000 compounds went through this panel and 20% of them were active in at least one assay; those are over-represented in the sample as a whole.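 Negative percent growth values reflect cell death: -40 means 40% of the cells present at the start died, and -100 means all died.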 A number with no mark means an inactive call. Activity calls are given as the source filed them. How the source made its calls: active means growth percent below 10; inactive means the rest.

Key:
Assay in all cases: NCI-60 one-dose screen, 48 h (100 = growth as untreated, 0 = no growth, -100 = all killed)
Details in all cases: 10 µM unless noted
[1] = test system: SR leukemia
[2] = test system: RPMI-8226 leukemia
[3] = test system: OVCAR-8 ovarian
[4] = test system: OVCAR-5 ovarian
[5] = test system: OVCAR-4 ovarian
[6] = test system: SK-OV-3 ovarian
[7] = test system: IGROV1 ovarian
[8] = test system: OVCAR-3 ovarian
[9] = test system: HS 578T breast
[10] = test system: NCI/ADR-RES ovarian
[11] = test system: T-47D breast
[12] = test system: BT-549 breast
[13] = test system: MDA-MB-435 melanoma
[14] = test system: SW-620 colon
[15] = test system: MCF7 breast
[16] = test system: HCT-116 colon
[17] = test system: HCC-2998 colon
[18] = test system: KM12 colon

| Structure (SMILES) | growth [1] | growth [2] | growth [3] | growth [4] | growth [5] | growth [6] | growth [7] | growth [8] | growth [9] | growth [10] | growth [11] | growth [12] | growth [13] | growth [14] | growth [15] | growth [16] | growth [17] | growth [18] |
| --- | --- | --- | --- | --- | --- | --- | --- | --- | --- | --- | --- | --- | --- | --- | --- | --- | --- | --- |
| Cc1[nH]c(=O)[nH]c(=O)c1CCSSCCc1c(C)[nH]c(=O)[nH]c1=O | 79.6% | 104% | 107% | 110% | 117% | 103% | 99.8% | 117% | 142% | 104% | 96.6% | 105% | 103% | 108% | 87.2% | 101% | 102% | 101% |
| FCc1ncc(-c2ccc(C(F)(F)F)cc2)c(NC2CCCCCC2)n1 | -18% [100 µM] (active) | 4.24% [100 µM] (active) | 15.8% [100 µM] | 32.7% [100 µM] | 27.2% [100 µM] | 46.1% [100 µM] | 27.2% [100 µM] | -85% [100 µM] (active) | 41.4% [100 µM] | 18.4% [100 µM] | -10.9% [100 µM] (active) | -50.1% [100 µM] (active) | -6.34% [100 µM] (active) | 4.08% [100 µM] (active) | 1.01% [100 µM] (active) | -2.53% [100 µM] (active) | 13.4% [100 µM] | -59.8% [100 µM] (active) |
| CCOC(=O)C(Br)=P(c1ccccc1)(c1ccccc1)c1ccccc1 | 90.2% | 83.1% | 90.4% | 106% | 106% | 102% | -30.7% (active) | 98% | 119% | 103% | 97.7% | 117% | 98.6% | 105% | 111% | 110% | 109% | 112% |
| O=C(Nc1ccccc1)P(=O)(O)c1ccccc1 | 98% | 111% | 92.4% | 92.9% | 105% | 113% | 121% | 104% | 107% | 99.4% | 113% | 110% | 111% | 101% | 96.8% | 98.1% | 97.3% | 99.8% |
| COc1ccc(-c2cc(-c3nnc(SCC(=O)Nc4ccc(C(C)=O)cc4)n3-c3ccccc3)c3ccccc3n2)cc1OC | 121% | 105% | 104% | 106% | 106% | 81.6% | 105% | 96.8% | 108% | 104% | 84% | 86.1% | 105% | 104% | 95.2% | 83.4% | 99.6% | 95.9% |
| Nc1ccccc1C#Cc1ccccc1C#Cc1ccc(OCCCCCCOc2ccc(C#Cc3ccccc3C#Cc3ccccc3N)cc2)cc1 | 94.7% | 94% | 95.6% | 90.7% | 105% | 92.5% | -7.54% (active) | 109% | 113% | 93% | 90.1% | 104% | 97.5% | 98.9% | 74.7% | 110% | 95.5% | 113% |
| COc1cc(/C=N/OC(=O)Nc2ccccc2)cc(OC)c1OC | 89.7% | 93.7% | 113% | 104% | 105% | 104% | 95.9% | 114% | 114% | 109% | 100% | 105% | 124% | 108% | 108% | 94.3% | 106% | 113% |
| CO[C@H]1/C=C/O[C@@]2(C)Oc3c(C)c(O)c4c(O)c(c(/C=N/N5C(C)CN(Cc6ccc(C#N)cc6)CC5C)c(O)c4c3C2=O)NC(=O)/C(C)=C\C=C\[C@H](C)[C@H](O)[C@@H](C)[C@@H](O)[C@@H](C)[C@H](OC(C)=O)[C@@H]1C (stereo partly drawn) | 19.3% | -6.25% (active) | 49.7% | 27.1% | 39.7% | 18.5% | 40.6% | -21.1% (active) | 45.6% | 40.1% | 18.1% | -0.569% (active) | 26.1% | 31.5% | 11.9% | 18.5% | 2.4% (active) | 15.8% |
| O=C(Nc1cccc(Cl)c1)Nc1cccc(Cl)c1 | 66.4% | 3.08% (active) | 77% | 86.8% | 62.4% | 93.4% | 91.4% | 15.1% | 80.7% | 55.6% | 19.4% | 96.7% | 88.8% | 81% | 64.3% | 42.5% | 72.6% | 43.6% |
| Cc1ccc2nc3c(n2c1)C(=O)C(=O)c1ccccc1-3 | -44.5% (active) | -51.9% (active) | -68.1% (active) | -74% (active) | -98.4% (active) | -90.9% (active) | -49.1% (active) | -82.5% (active) | -15.6% (active) | -3.7% (active) | -44.1% (active) | -96.4% (active) | -69.6% (active) | -80.5% (active) | -64.1% (active) | -50.4% (active) | -54% (active) | -26.6% (active) |
| Cc1ccc(-c2c3c(N)c4c(nc3nc3c2c(C)nn3-c2ccccc2)CCC4)cc1 | 6.66% (active) | 85.6% | 88% | 94.7% | 124% | 96.4% | 96.3% | 102% | 87.9% | 85.7% | 103% | 90.4% | 103% | 6.36% (active) | 14.9% | -72.5% (active) | 100% | 79.8% |
| CCOC(=O)CCN(c1c(Cl)ssc1=O)C(C)C | 134% | 105% | 97.2% | 87.2% | 106% | 116% | -5.46% (active) | 128% | 103% | 105% | 112% | 95.7% | 107% | 99.3% | 89.7% | 93.4% | 115% | 113% |
| CCOc1cc(/C=C/C(=O)CC(=O)/C=C/c2ccc(OC(=O)CNCCN(CC)CC)c(OCC)c2)ccc1OC(=O)CNCCN(CC)CC | -42.1% (active) | -52.9% (active) | 4.23% (active) | -34.5% (active) | 18.1% | 32.6% | -67.7% (active) | 0.276% (active) | 1.48% (active) | 16.3% | 36.9% | -77.2% (active) | -21.6% (active) | -58.1% (active) | 7.36% (active) | -84.7% (active) | -71.2% (active) | -60.2% (active) |
| CC(C)Sc1nc(Cl)c(C#N)c(-c2ccc(F)cc2)n1 | -25.2% (active) | 78.5% | 97.1% | 99.2% | 107% | 110% | 103% | 128% | 106% | 105% | 98.1% | 108% | 101% | 72.2% | 96.4% | 62% | 112% | 107% |
| O=Cc1ncc(-c2ccc(C(F)(F)F)cc2)c(NC2CCCCCC2)n1 | -29.1% [100 µM] (active) | -35.1% [100 µM] (active) | -68.2% [100 µM] (active) | -91.8% [100 µM] (active) | -73.8% [100 µM] (active) | -13.7% [100 µM] (active) | -68.3% [100 µM] (active) | -94.5% [100 µM] (active) | -39.1% [100 µM] (active) | -69.8% [100 µM] (active) | -19% [100 µM] (active) | -93.4% [100 µM] (active) | -88.1% [100 µM] (active) | -44.4% [100 µM] (active) | -86.3% [100 µM] (active) | -94.3% [100 µM] (active) | -74.4% [100 µM] (active) | -87.6% [100 µM] (active) |
| N#Cc1c(-c2ccccc2)cc(-c2ccccc2)n(CC(=O)O)c1=O | 25% | 50.4% | 57.1% | 94.4% | 93% | 99.9% | 61.4% | 17.7% | 51.6% | 26.2% | 45.3% | 25.8% | -10.6% (active) | 32.8% | 34.8% | 39.2% | 82.4% | 41.3% |
